Assay [1] in a line: qHTS of pediatric cancer cell lines to identify multiple opportunities for drug repurposing: Primary screen for BT-12 cells (AID 1347101). Also: nearly all actives have a fitted effect of over 25% in size. Also: potency is read from the fitted curve at half-maximal effect.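 As to activity change, negative = cytotoxic: plate controls were DMSO for no effect and bortezomib positive control for full effect.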 In short, it runs like this: (§1)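 Cells (500-1,000/well) rested 5 h, then received compounds for 48 h; metabolically active cells were measured by CellTiter-Glo luminescence. Final concentrations spanned up to 46 µM (MIPE, 11-point) or 0.59 nM-46 µM (NPC, 8-point) in primary screens, 11-point in follow-ups.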

Assay [2] is described as follows: qHTS of pediatric cancer cell lines to identify multiple opportunities for drug repurposing: Primary screen for Rh18 cells (AID 1347102). Also: nearly all actives have a fitted effect of over 65% in size. Also: potency is read from the fitted curve at half-maximal effect. As to activity change, negative = cytotoxic: % is scaled to controls: 0 for no effect and ±100 for the full control effect. In short, it runs like this:
(§2)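 Cells (500-1,000/well) in growth media were settled 5 h at 37 degrees C, then given compounds for 48 h. Viability was read as CellTiter-Glo luminescence. Primary runs used MIPE at 11 points (0.78 nM-46 µM) and NPC at 8 points (0.59 nM-46 µM); follow-ups used 11 points.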
On the technique in general: qHTS replaces the single test concentration by a dilution series.

A short description of assay [3]: qHTS of pediatric cancer cell lines to identify multiple opportunities for drug repurposing: Primary screen for OHS-50 cells (AID 1347103). Also: nearly all actives have a fitted effect of over 40% in size. Also: potency is read from the fitted curve at half-maximal effect.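 As to activity change, negative = cytotoxic: plate controls were DMSO neutral control for no effect and bortezomib positive control for full effect.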 In short, it runs like this: as §1
Assay [4] is described as follows: qHTS of pediatric cancer cell lines to identify multiple opportunities for drug repurposing: Primary screen for RD cells (AID 1347104). Also: nearly all actives have a fitted effect of over 55% in size. Also: potency is read from the fitted curve at half-maximal effect.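 As to activity change, negative = cytotoxic: plate controls were DMSO for no effect and bortezomib for full effect.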 The method, boiled down:
(§3)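 Following a 5-hour attachment period, cells at 500-1,000/well received compounds and were cultured for 48 hours. CellTiter-Glo was added and luminescence read to estimate viable, metabolically active cells.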

Assay [5] can be described thus: qHTS of pediatric cancer cell lines to identify multiple opportunities for drug repurposing: Primary screen for control Hh wild type fibroblast cells (AID 1347106).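 Also: % is scaled to controls: 0 for no effect and ±100 for the full control effect; a drop in luminescence marks cytotoxicity and a rise apparent proliferation; nearly all actives have a fitted effect of over 55% in size.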 In short, it runs like this:
as §2

Assay [6] in a line: qHTS of pediatric cancer cell lines to identify multiple opportunities for drug repurposing: Primary screen for Rh30 cells (AID 1347107). Also: nearly all actives have a fitted effect of over 75% in size. Also: potency is read from the fitted curve at half-maximal effect. As to activity change, negative = cytotoxic: % is scaled to controls: 0 for no effect and ±100 for the full control effect. In short, it runs like this: as §2
A short description of assay [7]: qHTS of pediatric cancer cell lines to identify multiple opportunities for drug repurposing: Primary screen for Rh41 cells (AID 1347108). Also: nearly all actives have a fitted effect of over 70% in size. Also: potency is read from the fitted curve at half-maximal effect.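 As to activity change, negative = cytotoxic: luminescence drop marks cytotoxic hits.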 The method, boiled down:
as §3

Assay [8] in a line: qHTS of pediatric cancer cell lines to identify multiple opportunities for drug repurposing: Primary screen for MG 63 (6-TG R) cells (AID 1347105). Also: nearly all actives have a fitted effect of over 50% in size. Also: potency is read from the fitted curve at half-maximal effect. As to activity change, negative = cytotoxic: % is scaled to controls: 0 for no effect and ±100 for the full control effect. The method, boiled down: as §3
Assay [9] is described as follows: qHTS of pediatric cancer cell lines to identify multiple opportunities for drug repurposing: Confirmatory screen for NB1643 cells (AID 1347109). Also: potency is read from the fitted curve at half-maximal effect; nearly all actives have a fitted effect of over 45% in size. In short, it runs like this: as §2
The nature of assay [10]: qHTS of pediatric cancer cell lines to identify multiple opportunities for drug repurposing: Confirmatory screen for LAN-5 cells (AID 1347113). Also: potency is read from the fitted curve at half-maximal effect; nearly all actives have a fitted effect of over 65% in size. The method, boiled down: as §2
Assay [11] can be described thus: qHTS of pediatric cancer cell lines to identify multiple opportunities for drug repurposing: Confirmatory screen for DAOY cells (AID 1347114). Also: nearly all actives have a fitted effect of over 65% in size. Also: potency is read from the fitted curve at half-maximal effect. In short, it runs like this:
(§4)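 Viability measured as metabolically active cells via CellTiter-Glo luminescence following 48 hours of compound exposure, 11-point dilutions in confirmatory testing. 500-1,000 cells/well plated 5 hours before dosing; controls were DMSO and 2.3 µM bortezomib.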

The nature of assay [12]: qHTS of pediatric cancer cell lines to identify multiple opportunities for drug repurposing: Confirmatory screen for SJ-GBM2 cells (AID 1347116). Also: nearly all actives have a fitted effect of over 60% in size. Also: potency is read from the fitted curve at half-maximal effect.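 As to activity change, negative = cytotoxic: plate controls were DMSO for no effect and bortezomib for full effect.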 The method, boiled down: as §4
The nature of assay [13]: qHTS of pediatric cancer cell lines to identify multiple opportunities for drug repurposing: Confirmatory screen for BT-37 cells (AID 1347117). Also: nearly all actives have a fitted effect of over 55% in size. Also: potency is read from the fitted curve at half-maximal effect.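 As to activity change, negative = cytotoxic: plate controls were DMSO for no effect and bortezomib for full effect.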 The note with it: BT-37 pediatric cancer cells, viability; activity change, negative = cytotoxic: at 45.9 µM (top of the series). The method, boiled down: as §2
Assay [14] can be described thus: qHTS of pediatric cancer cell lines to identify multiple opportunities for drug repurposing: Confirmatory screen for TC32 cells (AID 1347118).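 Also: potency is read from the fitted curve at half-maximal effect; cells exposed to compound for 48 h before the read; nearly all actives have a fitted effect of over 65% in size.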 In short, it runs like this: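 Luminescent CellTiter-Glo read-out of metabolically active TC32 cells after 48 h compound exposure. Primary: MIPE 11-point, 0.78 nM–46 µM; NPC 8-point, 0.59 nM–46 µM. Confirmatory: 11-point dilutions.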

Assay [15] in a line: qHTS of pediatric cancer cell lines to identify multiple opportunities for drug repurposing: Confirmatory screen for MG 63 (6-TG R) cells (AID 1347119). Also: nearly all actives have a fitted effect of over 55% in size. Also: potency is read from the fitted curve at half-maximal effect. The method, boiled down: as §2
Assay [16] can be described thus: qHTS of pediatric cancer cell lines to identify multiple opportunities for drug repurposing: Confirmatory screen for control Hh wild type fibroblast cells (AID 1347121). Also: nearly all actives have a fitted effect of over 70% in size. Also: potency is read from the fitted curve at half-maximal effect. In short, it runs like this:
as §2

Assay [17] can be described thus: qHTS of pediatric cancer cell lines to identify multiple opportunities for drug repurposing: Confirmatory screen for A673 cells (AID 1347110). In short, it runs like this: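 Viability was read as ATP luminescence (CellTiter-Glo) after 48 h of compound exposure at 37 C in A673 cells seeded at 500-1,000/well. Titrations reached 46 uM final, with 11 points in the confirmatory screen. Concentration-response curves were fitted directly.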

Assay [18] is described as follows: qHTS of pediatric cancer cell lines to identify multiple opportunities for drug repurposing: Confirmatory screen for SK-N-MC cells (AID 1347111).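 Also: potency is read from the fitted curve at half-maximal effect; cells exposed to compound for 48 h before the readout; nearly all actives have a fitted effect of over 70% in size.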 In short, it runs like this:
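Metabolically active cells were quantified by ATP-dependent luminescence (CellTiter-Glo, 15 min at room temperature) following 48 h treatment. Cells had been plated at 500-1,000 per well and settled for 5 h beforehand.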

Assay [19] is described as follows: qHTS of pediatric cancer cell lines to identify multiple opportunities for drug repurposing: Confirmatory screen for BT-12 cells (AID 1347112). Also: nearly all actives have a fitted effect of over 55% in size. Also: potency is read from the fitted curve at half-maximal effect. As to activity change, negative = cytotoxic: % is scaled to controls: 0 for no effect and ±100 for the full control effect. In short, it runs like this:
as §2

The nature of assay [20]: qHTS of pediatric cancer cell lines to identify multiple opportunities for drug repurposing: Confirmatory screen for NB-EBc1 cells (AID 1347115).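 Also: cells exposed to compound for 48 h before the viability read; nearly all actives have a fitted effect of over 45% in size.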 Also: potency is read from the fitted curve at half-maximal effect. The method, boiled down: as §2

Inconclusive results are not listed. A number with no mark means an inactive call. Calls of active or inactive are those of the source. Calls follow the shape of the dose curve; as a rule, active = well fitted curve in the direction sought with a large enough effect; inconclusive = small, poorly fitted or top-dose-only effect, or another doubt; inactive = no such curve, though single readings can be large; an effect the other way counts as inactive or inconclusive. Residues, ends and D or L forms follow the SMILES beside them. *: point of attachment. Cbz = O=C(OCc1ccccc1)*

For `CCN1CCN(C(=O)N[C@H](C(=O)N[C@@H]2C(=O)N3C(C(=O)O)=C(CSc4nnnn4C)CS[C@@H]23)c2ccc(O)cc2)C(=O)C1=O`, the activity change, negative = cytotoxic is 17.1% [at 11.5 µM] in [1]; 10.3% [at 9.22 µM] in assay [2]; 20.3% [at 11.5 µM] in assay [3]; 6.64% [at 9.22 µM] in assay [4]; -2.3% [at 9.22 µM] in [5]; 26.1% [at 9.22 µM] in assay [6]. Moreover, the activity change, negative = cytotoxic in [7] is 38.6% [at 9.22 µM].
With `CN[C@@H]1C[C@H]2O[C@@](C)([C@H]1OC)n1c3ccccc3c3c4c(c5c6ccccc6n2c5c31)C(=O)N[C@H]4O`, the Potency in assay [1] is 27.3 µM (active); in assay [2], 0.59 µM (active); in assay [3] it was 0.217 µM (active); in assay [4], 1.05 µM (active); in [8], 0.187 µM (active); in assay [7] it was 5.9 µM (active). Moreover, the Potency was 0.737 µM (active) in assay [9]; 0.928 µM (active) in assay [10]; 1.47 µM (active) in assay [11]; 2.61 µM (active) in assay [12]; 2.61 µM (active) in [13]; 0.414 µM (active) in assay [14]. Further, the results for the Potency in [15] and in assay [16] were 0.104 µM (active) and 10.4 µM (active), respectively.
`CCC[C@H]1C[C@H](C(=O)N[C@@H]([C@@H]2O[C@@H](SC)[C@@H](O)[C@@H](O)[C@@H]2O)[C@H](C)Cl)N(C)C1`: the Potency result in [1], in [2], in assay [3], in assay [4], in [5] and in assay [6] was “inactive” each time. Besides, the Potency entry in [7] was “inactive”.
As to `O=C(C=CC=Cc1ccc2c(c1)OCO2)N1CCCCC1`, the Potency result in assay [1], in [2], in assay [3], in assay [4], in [8] and in [6] was “inactive” in each case. Moreover, the Potency entry in assay [7], in [19], in assay [11], in [12], in [13] and in assay [15] was “inactive” throughout. The Potency result in assay [16] is “inactive”. Moreover, the Potency is 16.5 µM (active) in assay [17], 8.27 µM (active) in assay [18] and 10.4 µM (active) in [14].
As to `CN(C)CC(=O)N1CCC(c2ccc(NC(=O)c3ncc(C#N)[nH]3)c(C3=CCCCC3)c2)CC1`, the Potency in [1] is 30.6 µM (active); in assay [2], 23.5 µM (active); in assay [3], 13.7 µM (active); in assay [4] it was 18.7 µM (active). The Potency result in assay [5] is “inactive”.
`COC1=C2C[C@@H](C)C[C@H](OC)[C@@H](O)[C@@H](C)C=C(C)[C@H](OC(N)=O)[C@@H](OC)C=CC=C(C)C(=O)NC(=CC1=O)C2=O`: the Potency in assay [1] is 6.11 µM (active); in assay [2], 5.9 µM (active); in assay [3], 6.85 µM (active); in [4] it was 5.26 µM (active); in [8], 14.8 µM (active); in [7], 7.43 µM (active). The Potency is 1.31 µM (active) in assay [9]; 2.61 µM (active) in [17]; 1.04 µM (active) in [18]; 1.47 µM (active) in assay [10]; 5.85 µM (active) in assay [11]; 9.27 µM (active) in [20]. The results for the Potency in assay [12], in assay [13] and in assay [14] were 1.31 µM (active), 1.04 µM (active) and 0.928 µM (active), respectively.
For the molecule `CC(C)C[C@@H](C=O)NC(=O)[C@H](CC(C)C)NC(=O)[C@H](CC(C)C)NC(=O)OCc1ccccc1` (Cbz-Leu-Leu-Leu-aldehyde), the Potency in [1] was 1.53 µM (active); in assay [2], 1.32 µM (active); in [3] it was 0.685 µM (active); in assay [4], 0.662 µM (active); in assay [8], 0.372 µM (active); in [6], 3.72 µM (active). In addition, the Potency in assay [7] was 1.48 µM (active); in assay [9], 1.17 µM (active); in assay [18], 0.369 µM (active); in assay [19], 1.17 µM (active); in assay [10], 1.04 µM (active); in [11], 0.737 µM (active). Besides, the Potency is 1.04 µM (active) in [12], 0.585 µM (active) in assay [13], 0.585 µM (active) in assay [15] and 5.85 µM (active) in assay [16].
Turning to `CC(C)(N)c1ccc(-c2nc3ccccc3nc2-c2ccccc2)cc1`, the Potency in [1] was 24.3 µM (active); in [2] it was 20.9 µM (active); in assay [3], 7.69 µM (active); in assay [4], 16.6 µM (active); in assay [8] it was 23.5 µM (active); in assay [7], 10.5 µM (active). In addition, the Potency was 26.1 µM (active) in assay [9], 0.928 µM (active) in assay [19], 0.465 µM (active) in [10] and 18.5 µM (active) in assay [13]. Further, the Potency result in assay [11] and in [20] was “inactive” throughout.
For the molecule `CC(=O)O[C@H]1C[C@@H]2CC[C@H]3[C@H]4C[C@H]([N+]5(C)CCCCC5)[C@@H](OC(C)=O)[C@@]4(C)CC[C@@H]3[C@@]2(C)C[C@H]1N1CCCCC1`, the Potency entry in assay [1], in assay [2], in assay [3], in assay [4], in assay [8] and in [15] was “inactive” throughout. For the same molecule, the Potency is 7.37 µM (active) in assay [19]; 4.14 µM (active) in assay [10]; 14.7 µM (active) in assay [12]; 3.29 µM (active) in [13]; 2.33 µM (active) in assay [14].
Take `Cc1noc(-c2ccc(CSCCC(=O)O)cc2)c1NC(=O)OC(C)c1ccccc1Cl` (centres undefined): the Potency entry in assay [1], in [2], in assay [3], in [4], in [5] and in assay [6] was “inactive” in each case. Besides, the Potency entry in assay [7] is “inactive”.
On to `CC(C)(O)[C@H]1CC[C@@](C)([C@H]2[C@@H](O)C[C@@]3(C)[C@@H]4C[C@H](O[C@@H]5O[C@H](CO)[C@@H](O)[C@H](O)[C@@H]5O)[C@H]5C(C)(C)[C@@H](O[C@@H]6OC[C@@H](O)[C@H](O)[C@@H]6O)CC[C@@]56C[C@@]46CC[C@]23C)O1`, for which the Potency result in [1], in assay [2], in assay [3], in assay [4], in assay [5] and in assay [6] was “inactive” in each case.
Consider `CC(C)NC[C@@H](C(=O)N1CCN(c2ncnc3c2[C@H](C)C[C@H]3O)CC1)c1ccc(Cl)cc1`, for which the Potency in assay [1] is 24.3 µM (active); in assay [2], 5.9 µM (active); in assay [3], 0.193 µM (active); in [4], 1.18 µM (active); in assay [8] it was 3.72 µM (active); in assay [7] it was 0.332 µM (active). The Potency is 2.93 µM (active) in [10], 4.14 µM (active) in assay [14] and 11.7 µM (active) in assay [15]. Further, the Potency entry in assay [19], in assay [11], in [12] and in assay [16] was “inactive” throughout.

(Values after PubChem BioAssay (NCATS).)
